Rows were chosen to be rich in hits. Some 11% of all compounds tested hit in one or more screens of this group.
HPGD block – qHTS Assay for Inhibitors of HPGD (15-Hydroxyprostaglandin Dehydrogenase). 15-hydroxyprostaglandin dehydrogenase [NAD(+)] (Homo sapiens), P15428. purified HPGD, NADH fluorescence kinetic, PGE2 substrate. Potency, µM, usual class: inhibitors. hit rate 4.3% among 150,000. AID 894, 2007; active = well fitted inhibition curve with a large enough effect, not every such curve was filed as active; inconclusive = small, poorly fitted or top-dose-only effect, or another doubt; inactive = no such curve, though single readings can be large or run the other way
Target sequence (P15428 whole entry, looked up): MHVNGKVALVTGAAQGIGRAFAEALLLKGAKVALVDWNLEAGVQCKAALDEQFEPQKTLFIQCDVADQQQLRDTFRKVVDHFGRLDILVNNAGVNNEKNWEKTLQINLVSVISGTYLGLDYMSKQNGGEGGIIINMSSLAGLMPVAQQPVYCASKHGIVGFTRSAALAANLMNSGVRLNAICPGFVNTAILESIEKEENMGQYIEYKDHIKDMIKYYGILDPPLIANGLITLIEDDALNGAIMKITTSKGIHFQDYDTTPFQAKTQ
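20 nM HPGD preincubated 15 min at room temperature with compound in 50 mM Tris-HCl pH 8, 0.01% Tween 20. Started with 1 mM NAD+ and 30 uM prostaglandin E2; NADH fluorescence (360/450 nm) read 5 times over 30-s intervals, last minus first.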
IMPase cell inh – qHTS Assay for Identifying the Cell-Membrane Permeable IMPase Inhibitors; Inositol monophosphatase 1 (Rattus norvegicus), P97697; inhibition (IP1 accumulation), % at 46.1 µM; 120,000 tested, under 10 active; CHO-M1 cells, IP1 accumulation, HTRF TR-FRET ratio; active = well fitted curve in the direction sought with a large enough effect in the signal ratio, not every such curve was filed as active; inconclusive = small, poorly fitted or top-dose-only effect, or a change in a side signal; inactive = no such curve, though single readings can be large or run the other way; the % refers to the signal ratio;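 note: cells stimulated with carbachol in lithium chloride buffer; higher means more IMPase inhibition seen as more IP1 and lower FRET ratio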
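Cellular IMPase inhibition is scored as a rise in cytosolic IP1, detected by competitive TR-FRET between d2-labelled IP1 and a europium anti-IP1 antibody. M1-expressing CHO cells were stimulated with carbachol for 30 min at 37C, with lithium (50 mM LiCl) present in the buffer.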
12-hLO inh – qHTS Assay for Inhibitors of 12-hLO (12-human lipoxygenase). Polyunsaturated fatty acid lipoxygenase ALOX12 (Homo sapiens), P18054. purified 12-hLO, xylenol orange hydroperoxide absorbance. Potency, µM (series often up to 57.1 µM), actives largely listed as inhibitors. hit rate 0.12% among 150,000; note: nearly all actives have a fitted effect of over 55% in size
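Purified human 12hLO (150 nM final) was preincubated with compounds for 15 min at room temperature in 25 mM Hepes pH 7.0, 0.01% Triton X-100, then reacted with 40 uM arachidonic acid for 30 min. Hydroperoxide was detected with ferrous iron/xylenol orange.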
IMPase Li inh – qHTS Assay for Identifying the Cell-Membrane Permeable IMPase Inhibitors: Potentiation with Lithium; CHO-M1 cells, IP1 TR-FRET (IP-One), carbachol + lithium; Potency, µM (top dose mostly 59.4 µM), most hits filed as inhibitors; hit rate 0.35% among 210,000;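 note: IP1 builds up when IMPase is blocked and the TR-FRET signal falls; nearly all actives have a fitted effect of over 50% in size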
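IP1 accumulation measured by competitive TR-FRET in lysed CHO-M1 cells after 30 min compound exposure at 37C, with a small lithium addition to potentiate weak responses. Hill-equation AC50 from ratio and donor-channel data.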
ALDH1A1 block – qHTS Assay for Inhibitors of Aldehyde Dehydrogenase 1 (ALDH1A1). Aldehyde dehydrogenase 1A1 (Homo sapiens), P00352. hit rate 7.3% among 220,000. Purified ALDH1A1, NADH fluorescence, propionaldehyde substrate. Potency, µM (series often up to 75.3 µM), usual class: inhibitors; active = well fitted inhibition curve with a large enough effect, not every such curve was filed as active; inconclusive = small, poorly fitted or top-dose-only effect, or another doubt; inactive = no such curve, though single readings can be large or run the other way
Target sequence (P00352 whole entry, looked up): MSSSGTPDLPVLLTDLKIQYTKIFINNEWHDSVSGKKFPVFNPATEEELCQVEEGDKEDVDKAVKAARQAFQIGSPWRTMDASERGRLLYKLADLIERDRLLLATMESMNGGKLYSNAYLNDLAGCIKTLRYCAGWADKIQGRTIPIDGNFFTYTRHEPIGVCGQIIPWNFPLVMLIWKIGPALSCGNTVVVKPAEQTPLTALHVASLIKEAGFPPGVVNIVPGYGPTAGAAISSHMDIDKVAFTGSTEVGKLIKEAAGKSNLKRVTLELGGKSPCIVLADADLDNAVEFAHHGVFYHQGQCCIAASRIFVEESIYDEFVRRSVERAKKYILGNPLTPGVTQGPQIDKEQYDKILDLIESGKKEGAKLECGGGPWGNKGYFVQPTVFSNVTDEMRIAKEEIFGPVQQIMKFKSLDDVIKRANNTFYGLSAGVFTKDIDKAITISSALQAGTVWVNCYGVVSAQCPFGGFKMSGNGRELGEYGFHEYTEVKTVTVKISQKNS
PNC assembly inh – High Content Assay for Compounds that inhibit the Assembly of the Perinucleolar Compartment. activity change (PNC), negative = inhibition, % at 10 µM. hit rate 3.1% among 140,000. AID 2417, 2010. PC3M PTB-GFP, PNC prevalence imaging, 16 h; active compounds read low;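 active = readout at or below -70, meaning at least 70% loss of cells showing the perinucleolar compartment, a nuclear body marking cancer cells; inconclusive = readout between -30 and a set limit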
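PC3M cells stably expressing PTB-GFP, 750–1000 cells/well, treated 16 h at 37 °C with compound (23 nl of library stock), in duplicate. After paraformaldehyde fixation and Hoechst stain, imaged at 20x; PNC prevalence scored by image analysis.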
Numbers stand for hits; – = inactive; ? = inconclusive; · = not tested or not shown; [ ] = remark or other dose. Unless noted, calls come from the whole dose curve; as a rule, active = well fitted curve in the direction sought with a large enough effect; inconclusive = small, poorly fitted or top-dose-only effect, or another doubt; inactive = no such curve, though single readings can be large; an effect the other way counts as inactive or inconclusive.

SMILES | HPGD block | IMPase cell inh | 12-hLO inh | IMPase Li inh | ALDH1A1 block | PNC assembly inh
COc1cc(CN2CCN(Cc3ccc([N+](=O)[O-])cc3)CC2)c([N+](=O)[O-])cc1OC | · | · | · | – | 35.5µM | ·
CCC(Oc1ccc(F)cc1)C(=O)Nc1c(C(=O)c2ccc(C)cc2)oc2ccccc12 (configuration not stated) | · | – | · | · | · | ·
Cc1ccc(C(=O)Nc2c(C)n(C)n(-c3ccccc3)c2=O)cc1S(=O)(=O)N1CCOCC1 | – | – | – | – | – | –
COC(=O)CSc1ccccc1C(=O)OC | – | – | – | – | – | –
O=C(CC(Nc1ccccc1)C(=O)O)c1ccccc1 (configuration not stated) | – | – | – | – | 1.8µM | –
O=c1c(-c2ccccc2)coc2cc(O)cc(O)c12 | 6.3µM | · | 11µM | – | 11µM | ·
Cc1[nH]c2ccccc2c1C(=O)CN1CCCCC1C (configuration not stated) | – | – | – | – | 20µM | -96
COc1cc(NS(=O)(=O)c2cccc3nsnc23)cc(OC)c1 | – | – | – | – | – | -82
S=c1[nH]ncn1/N=C/c1ccccc1 | – | – | – | – | – | –
COc1ccc(N2CCN(C(=O)c3ccccc3Br)CC2)c([N+](=O)[O-])c1 | · | · | · | – | ? | ·
CCC(C)Cn1c(/C=C/c2ccccc2)nc2ccccc21 (configuration not stated) | · | – | · | · | · | ·
COc1ccccc1/C=N/NC(=O)c1ccc(Cn2nc([N+](=O)[O-])cc2C)cc1 | ? | · | – | – | 14.1µM | –
Cc1ccc(C(=O)CC2(O)C(=O)N(C)c3ccccc32)o1 (configuration not stated) | – | – | – | ? | 25µM | ?
CCCCCCCn1c(=N)n(CC(O)c2ccco2)c2ccccc21 (configuration not stated) | · | · | · | – | – | ·
COc1ccccc1N1CCN(Cc2ccc(Br)o2)CC1 | – | – | – | – | 13µM | –
CN(C)c1ccc(C=C2C(=O)OC(C)(C)OC2=O)cc1 | · | · | · | – | 0.794µM | ·
Cc1ccccc1OCc1nc2ccccc2c(=O)n1/N=C/c1cn[nH]c1-c1ccc(Br)cc1 | 31.6µM | · | – | – | – | ?
COc1ccccc1NC(=O)CCC(=O)Nc1nnc(C(F)(F)F)s1 | – | – | – | – | – | –
COc1ccc2o/c(=N\O)c(C(=O)Nc3ccccc3OC)cc2c1 | 13µM | – | – | – | ? | –
COc1ccc(S(=O)(=O)N(CC(=O)NC2CC2)C2CCCCC2)cc1Cl | – | – | – | – | 8.9µM | –
O=C(O)CSc1cc(C(=O)c2ccccc2O)cn2c(=O)c3c(-c4ccccc4)csc3nc12 | · | · | · | – | 3.55µM | ·
Cc1cc(C(=O)CCl)c(C)n1-c1cccc(S(=O)(=O)N2CCOCC2)c1 | · | · | · | – | 0.18µM | ·
O=C1OC(c2ccccc2)=NC12CC2c1ccc(Cl)cc1 (configuration not stated) | 28µM | · | – | – | 28µM | –
Cc1ccccc1OCC(=O)N1N=C(C(F)(F)F)CC1(O)C(C)(C)C (configuration not stated) | – | – | – | – | 14µM | –
COc1ccc(N=Cc2ccc(-c3ccccc3)o2)cc1 | · | · | · | – | 3.2µM | ·
SMILES | HPGD block | IMPase cell inh | 12-hLO inh | IMPase Li inh | ALDH1A1 block | PNC assembly inh
c1ccc2[nH]c(SCc3cscn3)nc2c1 | – | – | – | – | – | -103.1
Cc1c(Cl)cccc1NC(=S)Nn1cnnc1 | · | · | · | – | 12.6µM | ·
NC(=O)c1ccc(N=C2C(=O)Nc3ccc([N+](=O)[O-])cc32)cc1 | · | · | · | – | 13µM | ·
CCOc1ccc(S(=O)(=O)N2CCCCC2)c(C)c1C | · | · | · | – | ? | ·
CC(Cl)C(=O)NNc1cccc(Cl)n1 (configuration not stated) | – | – | – | – | 20µM | –
Nc1ccc(N(S(=O)(=O)c2ccccc2)S(=O)(=O)c2ccccc2)c(Cl)c1 | – | · | –[11.4 µM] | – | –[13.5 µM] | ·
O=C(c1ccc(Br)o1)N1CCN(Cc2ccc3c(c2)OCO3)CC1 | – | – | – | – | ? | ?
CCc1nc(SCC(=O)NCc2ccco2)c2c3c(sc2n1)CCCC3 | – | ? | – | – | – | –
CCOC(=O)c1c(C)n(-c2ccc(C)cc2)c2c(CC(C)=O)c(Br)c(OC)c(O)c12 | – | – | – | – | – | –
C/C(=N\NC(=S)NCCc1ccccc1)c1cccs1 | – | · | 4µM | – | ? | –
COc1ccc(C(=O)NC(NC(=O)c2ccc(OC)c(OC)c2)c2ccccc2F)cc1OC | – | · | – | – | ? | –
CC(C)(C)c1ccc(C(=O)CSc2nc3ccccc3c(=O)[nH]2)cc1 | – | – | – | – | ? | –
CC(C)[C@@H]1O[C@H](/C=C\c2ccccc2)OCC1(C)C | · | · | –[11.4 µM] | · | · | ·
O=S(O)O.O=S(O)O.[Co].[NH2-].[NH2-].[NH2-].[NH2-] | – | · | –[11.4 µM] | – | –[13.5 µM] | ·
CC(C)N(C(=O)CSc1nc2ccccc2n1Cc1ccc(F)cc1)C(C)C | – | – | – | – | 25.1µM | ?
COc1ccc(C2/C=C\CN(C(=O)OCC3c4ccccc4-c4ccccc43)CC(=O)N2Cc2cccc(F)c2)cc1 (configuration not stated) | – | · | –[0.00818 µM] | – | – | ·
O=C(Nc1ccccc1)N1CCCC(CNS(=O)(=O)Cc2ccccc2)C1 (configuration not stated) | · | · | · | – | – | ·
CN(C)CCCO[C@H]1[C@@H]2OC(C)(C)O[C@@H]2O[C@@H]1[C@H](O)CO | – | – | – | – | – | ·
N[C@H](CCCC(=O)O)C(=O)O | · | – | – | · | · | ·
Cc1cccc(Nc2nc(-c3ccc4c(c3)OCCO4)cs2)c1 | – | – | – | – | 20µM | –
O=C(c1ccc(Cl)cc1)N1CCC(O)(CSc2ccc(Cl)cc2Cl)CC1 | – | –[1.84 µM] | – | – | 22.4µM | –
COc1ccc(-n2nnnc2SCC(=O)N2CCCc3ccccc32)cc1OC | – | – | – | – | 25µM | –
CCOc1cc(/C=C(\C#N)c2[nH]nc(N)c2C#N)ccc1O | 25µM | – | – | – | ? | –
CC1CCCC(C)N1C(=O)COC(=O)C(Cc1ccccc1)NC(=O)c1cccs1 (configuration not stated) | – | – | – | – | – | –
C[C@H](CCC(=O)O)C1CC[C@H]2C3CC[C@@H]4C[C@H](O)CC[C@]4(C)C3C[C@H](O)[C@]12C (some centres not stated) | · | · | · | – | – | ·
COC(=O)C1CC1C(NC(=O)[C@@H]1CCCN1)c1ccccc1 (some centres not stated) | – | · | – | – | – | ·
CN(C)CCCCOc1ccc(Br)cc1Cl | · | · | · | – | ? | ·
COc1cccc(C2C(C(=O)c3sc(C)nc3C)=C(O)C(=O)N2CCN2CCOCC2)c1 (configuration not stated) | – | – | – | ? | 20µM | –

Source: PubChem BioAssay (National Center for Advancing Translational Sciences (NCATS))
